Screens (PubChem BioAssay)
In the library only some 10% were active in any assay of this set; here they are far more common.
G9a inh = blocks human histone lysine methyltransferase G9a; G9a H3K9 monomethylation, AlphaScreen, 2 h; Potency, µM (doses to about 102 µM), hits mostly inhibitors; hit rate 8.8% among 350,000; note: nearly all actives have a fitted effect of over 75% in size
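Methyltransferase reactions run at room temperature for 2 h (20 nM enzyme, 500 nM biotin-H3K9 peptide, 20 uM SAM) after a 15 min compound preincubation; product detected by AlphaScreen beads and anti-H3K9me1 antibody.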
JMJD2A Tudor inh = JMJD2A Tudor domain (human) inhibition. Potency, µM (doses to about 114 µM), most hits filed as inhibitors. AlphaScreen JMJD2A-Tudor / H3K4me3 peptide binding. AID 504339. hit rate 4.4% among 390,000; note: nearly all actives have a fitted effect of over 50% in size
BAZ2B block = blocks human BAZ2B; Potency, µM (titrated, usually from 114 µM), most hits filed as inhibitors; Q9UIF8; hit rate 4.4% among 360,000; AlphaScreen BAZ2B-H3K14Ac peptide displacement; note: nearly all actives have a fitted effect of over 60% in size
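Multi-concentration screen (max 110 uM) measuring displacement of acetylated histone H3 peptide from BAZ2B by AlphaScreen, using 50 nM protein, 50 nM peptide and 10 ug/mL streptavidin donor plus Ni-chelate acceptor beads.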
GLS inhibitor = inhibitors of human glutaminase (GLS); GLS enzymatic activity, qHTS titration; hit rate 0.21% among 410,000; Potency, µM (highest dose often 45.5 µM), most hits filed as inhibitors; O94925; AID 624170
Target sequence (O94925 whole entry, looked up): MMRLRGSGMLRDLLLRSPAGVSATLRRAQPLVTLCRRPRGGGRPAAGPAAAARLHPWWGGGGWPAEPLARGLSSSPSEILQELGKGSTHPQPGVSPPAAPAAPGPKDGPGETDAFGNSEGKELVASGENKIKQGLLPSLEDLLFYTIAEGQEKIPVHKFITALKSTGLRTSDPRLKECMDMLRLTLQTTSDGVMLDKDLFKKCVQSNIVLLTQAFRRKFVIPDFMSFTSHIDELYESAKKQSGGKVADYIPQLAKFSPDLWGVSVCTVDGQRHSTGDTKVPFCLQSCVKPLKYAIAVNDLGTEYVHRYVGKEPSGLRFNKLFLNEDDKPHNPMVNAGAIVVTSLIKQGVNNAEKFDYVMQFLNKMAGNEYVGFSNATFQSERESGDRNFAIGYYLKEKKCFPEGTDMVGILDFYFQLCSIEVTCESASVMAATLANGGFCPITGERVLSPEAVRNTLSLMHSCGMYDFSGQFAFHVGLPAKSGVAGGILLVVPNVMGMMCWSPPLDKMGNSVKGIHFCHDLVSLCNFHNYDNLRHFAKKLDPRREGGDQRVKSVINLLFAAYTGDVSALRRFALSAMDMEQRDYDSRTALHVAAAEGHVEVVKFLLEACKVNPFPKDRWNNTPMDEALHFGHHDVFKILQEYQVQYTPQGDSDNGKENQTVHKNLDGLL
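hKGA; 45 mM KH2PO4 pH 8.2 + 0.02% Tween-20; cpd via pin tool; 1 mM Gln soln; GluOx/HRP/Amplex Red; RT 30 min; fluor. t0 & final.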
L3MBTL1 block = blocks human L3MBTL1; Potency, µM (top dose mostly 57.1 µM), most hits filed as inhibitors; AlphaScreen L3MBTL1–H3K9me1 peptide binding; hit rate 0.66% among 230,000; Q9Y468; note: nearly all actives have a fitted effect of over 60% in size
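First, the protein-peptide complex forms for 30 min at room temperature (L3MBTL1 50 nM, biotinylated H3K9me1 peptide 75 nM). Next, compounds are pin-transferred and incubated 30 min. Finally, AlphaScreen beads are added and read after 30 min.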
HP1b binding inh = inhibitors of HP1-beta chromodomain binding to methylated histone tails | P83916 | AlphaScreen HP1-beta / biotin-H3K9me3 peptide binding | Potency, µM (titrated, usually from 114 µM), actives largely listed as inhibitors | hit rate 0.56% among 390,000 | AID 540317; note: nearly all actives have a fitted effect of over 70% in size
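Compound inhibition of the preformed complex between 50 nM HP1-beta and 50 nM biotinylated H3K9me3 peptide was read by AlphaScreen. Buffer was PBS pH 7.4 with 0.01% Tween-20. Incubations ran 30 min at room temperature, with 10 ug/mL donor/acceptor beads.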
Hits are given with their value; n = inactive; u = inconclusive; x = not tested or not shown; ! = not active in a repeat; [ ] = remark or other dose. Calls come from the whole dose curve; as a rule, active = well fitted curve in the direction sought with a large enough effect; inconclusive = small, poorly fitted or top-dose-only effect, or another doubt; inactive = no such curve, though single readings can be large; an effect the other way counts as inactive or inconclusive.

SMILES | G9a inh | JMJD2A Tudor inh | BAZ2B block | GLS inhibitor | L3MBTL1 block | HP1b binding inh
COc1ccc(CNc2nc(-c3ccc(OC)cc3)cc(C(F)(F)F)n2)cc1 | n | n | n | n | x | n
Cc1ccc(-c2nn(-c3cccc([N+](=O)[O-])c3)c3c2cnc2ccc(F)cc23)cc1 | n | n | n | n | x | n
COc1ccc(S(=O)(=O)CCC(=O)NCc2ccc(C)o2)cc1 | x | n | n | n | n | n
CC(C)(C)/C(O)=C/c1nc2cc(Cl)ccc2oc1=O | 45µM | u | n | n | n | n
COC(=O)c1[nH]c2cc(OC)ccc2c1N | 3.5µM | u | n | n | n | n
Cc1c(C(=O)N(Cc2ccc(N(C)C)cc2)C2CCS(=O)(=O)C2)oc2ccccc12 (configuration not stated) | 13µM | 14µM | 28µM | n | n | u
CCC(C)(C)c1ccc(Oc2ccc(N)cc2)cc1 | 39.8µM | 56.2µM | u | n | n | u
CC1(C)CC(=O)c2cc(-c3nc(-c4ccc(Br)cc4)cs3)c(=O)n(-c3ccccc3)c2C1 | n | n | n | n | x | n
COc1cccc(OCC(O)CN2CCC(CN3C(=O)c4cccc5cccc(c45)C3=O)CC2)c1 (configuration not stated) | u | u | u | n | x | n
CCCCN(C)CCCNC(=O)c1cccc(N2CCCC2=O)c1 | n | n | n | n | x | n
COc1ccc(Nc2ccncc2[N+](=O)[O-])cc1 | n | n | u | n | x | n
CCN(CC)CCNC(=O)c1ccc(NC(=O)c2cc(-c3ccco3)nc3ccccc23)cc1 | 31.6µM | u | 31.6µM | n | x | n
c1ccc(OCc2nnc3n2N=C(c2ccccc2)CS3)cc1 | 7.9µM | n[11.4 µM] | x | n | x | u
O=C(CN1C(=O)CC(c2ccc(F)cc2)=Nc2ccccc21)NCc1ccccc1Cl | n | n | n | n | x | n
CCCN(CCC)S(=O)(=O)c1ccc(C(=O)N2CCn3c4c(c5cc(C)ccc53)CCCC42)cc1 (configuration not stated) | u | n | n | n | x | n
CCOC(=O)c1c(Nc2ccccc2)nnc(-c2ccccc2)c1-c1ccccc1 | n | n | n | n | x | n
Cc1cccc(NC(c2ccccc2F)c2ccc3ccc(C)nc3c2O)n1 (configuration not stated) | n | u | n | n | x | n
CCCc1ccc(C2=Nn3c(nnc3C(C)C)SC2)cc1 | 8.9µM | n | n | u | x | u
CCC(=O)Nc1nnc(S(=O)(=O)N2CCCCCC2)s1 | 10µM! | 11µM! | 7.1µM! | n | n | u
O=C(O)c1cccc(N/N=C/c2cccc3ccccc23)c1 | 35.5µM | n | n | u | x | n
CCOc1ccc(NC(=O)Cn2c(=O)n(Cc3ccco3)c(=O)c3ccc(C(=O)NC4CCCC4)cc32)cc1 | n | n | x | n | x | n
Cc1c(CN2CCCCC2)c(O)n(CCCO)c(=O)c1C#N | 45µM | n | n | n | n | n
COc1ccc(CCN(C)Cc2c(O)ccc3ccccc23)cc1OC | 8.9µM | 50µM | n | n | x | n
O=C(CCl)N1N=C(c2cccs2)CC1c1ccco1 (configuration not stated) | u | n | n | n | n | n
CCOC(=O)c1c(NC(=O)c2noc3c2CC(C(C)(C)C)CC3)sc2c1CCCC2 (configuration not stated) | 2µM | 79µM | n | n | x | u
SMILES | G9a inh | JMJD2A Tudor inh | BAZ2B block | GLS inhibitor | L3MBTL1 block | HP1b binding inh
O=c1c(-c2cccs2)nc2cnc(N3CCNCC3)nc2n1CCc1ccccc1 | n[0.501 µM] | x | x | x | x | x
CCCN(CCC)CCNC(=O)CN1C(=O)COc2ccc(S(=O)(=O)N3CCC(C)CC3)cc21 | u | n | n | n | x | n
Cc1ccc(-n2cc3c(c2-c2ccccc2Br)c(=O)n(C)c(=O)n3C)cc1N | u | u | 50µM | n | x | n
O=C(COC(=O)c1ccc2ncsc2c1)NC(=O)NCc1ccccc1 | n | n | n | u | x | n
COC(=O)C(NNc1ccccc1)(NC(=O)c1ccccc1F)C(F)(F)F (configuration not stated) | n[12.7 µM] | n | u | n | n | n
O=C(NC(=S)NNC(=O)c1ccc(Cl)cc1Cl)c1cccnc1 | 2.2µM | 45µM | n | n | n | n
C(=N\NC1=NCCN1)/c1ccncc1 | 39.8µM | u | u | n | n | n
